{"source": "PubChem BioAssay (NCATS)", "note": "Activity calls are given as the source filed them. Entries that show only a call come without a potency. The call rests on the fitted dose curve; in most records, active means well fitted curve in the direction sought with a large enough effect; inconclusive means small, poorly fitted or top-dose-only effect, or another doubt; inactive means no such curve, though single readings can be large or run the other way. Potency means the concentration at half of the fitted maximal effect."}
{"target": "Hexokinase-4 (Homo sapiens) + Glucokinase regulatory protein (Homo sapiens) (UniProt P35557+Q14397)", "sequence (P35557 whole entry, looked up)": "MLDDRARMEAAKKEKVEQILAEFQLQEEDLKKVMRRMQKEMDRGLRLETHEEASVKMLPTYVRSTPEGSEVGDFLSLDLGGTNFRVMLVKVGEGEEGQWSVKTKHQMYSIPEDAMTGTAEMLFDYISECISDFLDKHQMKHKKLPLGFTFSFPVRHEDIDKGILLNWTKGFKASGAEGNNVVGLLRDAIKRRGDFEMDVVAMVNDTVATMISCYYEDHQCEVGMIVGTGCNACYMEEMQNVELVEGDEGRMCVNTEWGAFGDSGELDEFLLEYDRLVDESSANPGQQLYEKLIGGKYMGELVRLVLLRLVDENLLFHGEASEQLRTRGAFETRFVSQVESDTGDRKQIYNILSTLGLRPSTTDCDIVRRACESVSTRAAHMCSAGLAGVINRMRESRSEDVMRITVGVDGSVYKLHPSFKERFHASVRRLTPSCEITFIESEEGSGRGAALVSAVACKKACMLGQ", "sequence (Q14397 whole entry, looked up)": "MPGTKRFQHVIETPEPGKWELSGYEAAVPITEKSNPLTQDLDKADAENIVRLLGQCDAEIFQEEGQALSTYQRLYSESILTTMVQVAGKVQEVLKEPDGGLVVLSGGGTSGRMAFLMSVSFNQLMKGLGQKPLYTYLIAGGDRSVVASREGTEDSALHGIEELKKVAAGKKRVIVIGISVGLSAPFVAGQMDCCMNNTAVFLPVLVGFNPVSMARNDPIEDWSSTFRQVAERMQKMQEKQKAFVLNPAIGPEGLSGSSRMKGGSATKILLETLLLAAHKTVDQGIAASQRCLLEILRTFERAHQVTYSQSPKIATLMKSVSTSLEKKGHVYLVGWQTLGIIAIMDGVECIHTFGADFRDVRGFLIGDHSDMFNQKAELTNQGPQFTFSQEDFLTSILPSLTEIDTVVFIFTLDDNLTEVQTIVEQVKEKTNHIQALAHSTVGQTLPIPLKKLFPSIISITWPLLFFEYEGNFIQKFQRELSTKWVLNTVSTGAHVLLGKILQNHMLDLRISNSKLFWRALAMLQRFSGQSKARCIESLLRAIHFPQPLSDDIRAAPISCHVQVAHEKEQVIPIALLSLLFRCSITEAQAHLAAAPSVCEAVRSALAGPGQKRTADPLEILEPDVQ", "assay": "qHTS assay for inhibitors of recombinant human GCK-GKRP interaction: HTRF assay (AID 743207)", "conditions": "recombinant GCK-GKRP HTRF binding, 60 min, with sorbitol-6-phosphate; series mostly up to 57.5 µM", "how_it_was_run": "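GST-GCK and FLAG-GKRP (5 nM each) were combined with 2 uM S6P in pH 7.1 Hepes/MgCl2/KCl/DTT buffer, then compound and anti-FLAG XL665/anti-GST K antibodies were added. After 60 min at room temperature, HTRF 665/615 nm emission was read.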"}
{"smiles": "C#CCN(C)CCCOc1ccc(Cl)cc1Cl", "Potency": "inactive"}
{"smiles": "Nc1ncn([C@@H]2O[C@H](CO)[C@@H](O)[C@H]2O)c(=O)n1", "Potency": "inactive"}
{"smiles": "CN(C)[C@@H]1C(=O)C(C(N)=O)=C(O)[C@@]2(O)C(=O)C3=C(O)c4c(O)ccc(Cl)c4[C@@H](O)[C@H]3C[C@@H]12", "Potency": "12.6 µM (active)"}
{"smiles": "CC(C)COCC(CN(Cc1ccccc1)c1ccccc1)N1CCCC1", "note": "(stereo unspecified)", "Potency": "inactive"}
{"smiles": "CCN(CC)CCNC(=O)c1ccc(NC(C)=O)cc1", "Potency": "inactive"}
{"smiles": "COC(=O)C1=C(C)NC(C)=C(C(=O)OC(C)(C)CN(C)CCC(c2ccccc2)c2ccccc2)C1c1cccc([N+](=O)[O-])c1", "note": "(stereo unspecified)", "Potency": "inactive"}
{"smiles": "CCc1c(C)[nH]c2c1C(=O)C(CN1CCOCC1)CC2", "note": "(stereo unspecified)", "Potency": "inactive"}
{"smiles": "CC(=O)Nc1nnc(S(N)(=O)=O)s1", "Potency": "inactive"}
{"smiles": "O=C(CCNNC(=O)c1ccncc1)NCc1ccccc1", "Potency": "inactive"}
{"smiles": "C[C@@H](O)[C@H]1C(=O)N2C(C(=O)O)=C(SCCN=CN)C[C@H]12", "Potency": "inactive"}
{"smiles": "CC(=O)[C@@]1(O)CC[C@H]2[C@@H]3CCC4=CC(=O)CC[C@]4(C)[C@H]3CC[C@@]21C", "Potency": "inactive"}
{"smiles": "CNC1(C)C2CCC(C2)C1(C)C", "note": "(stereo unspecified)", "Potency": "inactive"}
{"smiles": "Cc1ccc(S(=O)(=O)NC(=O)NN2CCCCCC2)cc1", "Potency": "inactive"}
{"smiles": "CC(=O)OCC1=C(C(=O)O)N2C(=O)[C@@H](NC(=O)Cc3cccs3)[C@H]2SC1", "Potency": "inactive"}
{"smiles": "CCCNC(C)C(=O)Nc1ccccc1C", "note": "(stereo unspecified)", "Potency": "inactive"}
{"smiles": "COc1cc2c(cc1OC)-c1cc(=Nc3c(C)cc(C)cc3C)n(C)c(=O)n1CC2", "Potency": "inactive"}
{"smiles": "C=CCc1ccccc1OCC(O)CNC(C)C", "note": "(stereo unspecified)", "Potency": "inactive"}
{"smiles": "CSc1ccc(C(=O)c2[nH]c(=O)[nH]c2C)cc1", "Potency": "inactive"}
{"smiles": "OCCN1CCN(CC/C=C2/c3ccccc3Sc3ccc(C(F)(F)F)cc32)CC1", "Potency": "inactive"}
{"smiles": "C[C@]12CC[C@@H]3c4ccc(O)cc4C[C@@H](CCCCCCCCCS(=O)CCCC(F)(F)C(F)(F)F)[C@H]3[C@@H]1CC[C@@H]2O", "note": "(stereo partly specified)", "Potency": "inactive"}
{"smiles": "CCCCNc1c(C(=O)OCC)c(C)nc2c1cnn2CC", "Potency": "inactive"}
